The nature of this assay: compounds quenching DiI signal without cells – biochemical, powder samples, plate reader fluorescence, artefact control for SR-BI HDL uptake inhibitor project, dose response (AID 588403).

Activity calls are given as the source filed them.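 How the source made its calls: active means dose-dependent signal loss with a fitted half-maximal concentration at or below 35 µM; inconclusive means flat fit with 30 to 70% signal loss, or poor fit; inactive means the rest.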

The values that follow come from PubChem BioAssay AID588403 (Broad Institute, 2011).

As to `CCC(=O)N1CCc2cc(-c3cnc(NC(=O)c4ccco4)[nH]3)ccc21`, the outcome was inactive.
For `Cc1ccc(-c2nnn(CC(=O)N(C3CCCCC3)C(C)C(=O)NC3CCCC3)n2)cc1` (stereo not given), the molecule was called inactive.
In the case of `CCC(=O)N1CCc2cc(-c3csc(NC(=O)c4ccc(F)c(OC)c4)n3)ccc21`, the molecule was classed as inactive.
For the molecule `CCC(=O)N1CCc2cc(-c3cnc(NC(C)=O)[nH]3)ccc21`, the call was inactive.
With `COC(=O)N1CCc2cc(-c3csc(NC(=O)c4ccco4)n3)ccc21`, the outcome was inactive.
`COc1ccc(-c2nnn(CC(=O)N(C3CCCCC3)C(C)C(=O)NC3CCCC3)n2)cc1OC` (stereo not given): the molecule was classed as inactive.
`O=C(Nc1nc(-c2ccc3c(c2)CCN3C(=O)C2CC2)cs1)c1ccco1`: the outcome was inactive.
To `CCCCCCC1CCC/C1=N\NC(N)=S` (stereo not given) belongs “inactive”; to `CC(C(=O)NC1CCCC1)N(C(=O)Cn1nnc(-c2ccc3c(c2)OCO3)n1)C1CCCCC1` (stereo not given), “inactive”; to `CC(C(=O)NC1CCCC1)N(C(=O)Cn1nnc(-c2cccc(F)c2)n1)C1CCCCC1` (stereo not given), “inactive”.
Next, `CCC(=O)N1CCc2cc(-c3csc(NC(=O)c4ccco4)n3)ccc21`: “inactive”; `CCC(=O)N1CCc2cc(-c3coc(NC(=O)c4ccco4)n3)ccc21`: “inactive”.
Next, `COc1ccc(-c2nnn(CC(=O)N(CC(=O)NC3CCCC3)C3CCCCC3)n2)cc1OC`: “inactive”; `CC(C(=O)NC1CCCC1)N(C(=O)Cn1nnc(-c2ccccc2F)n1)C1CCCCC1` (stereo not given): “inactive”; `CCC(=O)N1CCc2cc(-c3coc(N)n3)ccc21`: “inactive”.
As to `C[C@@H]1CN([C@H](C)CO)C(=O)c2cc(NC(=O)Cc3cn(C)c4ccccc34)ccc2O[C@H]1CN(C)S(=O)(=O)c1ccc(Cl)cc1`, the result was inactive.
In the case of `CCC(=O)N1CCc2cc(-c3csc(NC(=O)c4cccc(OC)c4)n3)ccc21`, the outcome was inactive.
Take `CC(C(=O)NC1CCCC1)N(C(=O)Cn1nnc(-c2ccccc2Cl)n1)C1CCCCC1` (stereo not given): the molecule was called inactive.
To `CC(C(=O)NC1CCCC1)N(C(=O)Cn1nnc(-c2ccc(Cl)cc2)n1)C1CCCCC1` (stereo not given) belongs “inactive”; to `CC(C(=O)NC1CCCC1)N(C(=O)Cn1nnc(-c2ccc(F)cc2)n1)C1CCCCC1` (stereo not given), “inactive”.
Take `CCC(=O)N1CCc2cc(-c3csc(NC(=O)c4cccc(OC)n4)n3)ccc21`: the result was inactive.
Take `CS(=O)(=O)N1CCc2cc(-c3csc(NC(=O)c4ccco4)n3)ccc21`: the result was inactive.
In the case of `COc1ccccc1-c1nnn(CC(=O)N(C2CCCCC2)C(C)C(=O)NC2CCCC2)n1` (stereo not given), the molecule was called inactive.
To `O=C(Nc1nc(-c2ccc3c(c2)CCN3)cs1)c1ccco1` belongs “inactive”; to `COc1ccc(-c2cc(CC(=O)N(C3CCCCC3)C(C)C(=O)NC3CCCC3)no2)cc1OC` (stereo not given), “inactive”; to `CCC(=O)N1CCc2cc(-c3csc(NC(=O)c4cccc(OC(F)(F)F)c4)n3)ccc21`, “inactive”.
Turning to `COc1cccc(-c2nnn(CC(=O)N(C3CCCCC3)C(C)C(=O)NC3CCCC3)n2)c1` (stereo not given), the call was inactive.
Consider `O=C(CN(C(=O)Cn1nnc(-c2ccc3c(c2)OCO3)n1)C1CCCCC1)NC1CCCC1`, for which the result was inactive.
For `CCC(=O)N1CCc2cc(-c3csc(NC(=O)c4cc(OC)cc(OC)c4)n3)ccc21`, the outcome was inactive.
To `CC(C)C(=O)N1CCc2cc(-c3csc(NC(=O)c4ccco4)n3)ccc21` belongs “inactive”.
